According to PubChem BioAssay AID602393 (Broad Institute, 2012):
The whole screen tested about 350,000 compounds, of which about 7,000 (2%) were called active. This is one part of a sample in which actives are shown more often than they occur. Values without a mark were called inactive. Rule as the data show it: active = activation above about 40%; inconclusive = no clear call, values can overlap the other calls; inactive = below that.

Experiment: raisers of Bmi1 knock-in reporter signal – mouse ES cells, Bmi1 luciferase knock-in, single point, esBAF inhibitor project, primary screen (AID 602393);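 also: 0% = median of the plate's neutral control wells and 100% = double that signal; a rise in the Bmi1 reporter signal indicates esBAF inhibition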
Details: 24 h, at 12.5 µM, active compounds read high, 100% = twice the neutral-well signal
For `Cc1noc(C)c1NC(=O)N[C@@H]1C=C[C@H](CC(=O)N2CCCCC2)O[C@H]1CO`, the reporter increase was -4.9%.
Compound `C[C@@H]1CN([C@H](C)CO)C(=O)c2cc(-c3cccc(F)c3)cnc2O[C@@H]1CN(C)C` has a reporter increase of -2.09%.
For `O=C(C[C@@H]1CC[C@H]2[C@@H](COC[C@H](O)CN2S(=O)(=O)c2ccc(F)cc2)O1)N[C@H]1CCN(Cc2ccccc2)C1`, the reporter increase was 5.45%.
Work on `O=C(COc1ccccc1Cl)N1CCCCCCC1` yielded a reporter increase of 5.02%.
`C[C@@H]1CN([C@@H](C)CO)S(=O)(=O)c2ccc(C#C[C@@H](C)O)cc2O[C@@H]1CN(C)C(=O)Cc1ccccn1` gave a reporter increase of 1.02%.
In the case of `CO[C@H]1CN(C)C(=O)c2cc(NS(=O)(=O)c3ccccc3C)ccc2OC[C@@H](C)NC[C@@H]1C`, the reporter increase is reported as 1.69%.
With `O=S(=O)(NCC[C@H]1CC[C@@H](NS(=O)(=O)c2cccc(Cl)c2)[C@@H](CO)O1)c1cccc(F)c1` the reporter increase was 8.34%.
Work on `O=C(C[C@@H]1C[C@@H]2c3cc(NS(=O)(=O)c4ccc(F)cc4)ccc3O[C@@H]2[C@@H](CO)O1)NCc1ccncc1` yielded a reporter increase of -5.57%.
In the case of `O=C(Nc1ccc(F)cc1)C(=O)c1cn(CC(=O)N2CCOCC2)c2ccccc12`, the reporter increase is reported as 41% (active).
In the case of `O=c1c2cc(Br)ccc2nc(-c2cccc(Cl)c2)n1O`, the reporter increase is reported as -7.05%.
With `NS(=O)(=O)c1ccc(Nc2nc(-c3ccccc3)cs2)cc1` the reporter increase was 47.4% (active).
With `COc1cccc(OC)c1C(=O)Nc1nnc(C(C)C)s1` the reporter increase was 4.44%.
With `CCOC(=O)CN1C(=O)C(=O)c2cc(C)ccc21` the reporter increase was -5.46%.
`Cc1ccc(-c2cnc3c(c2)C(=O)N([C@H](C)CO)C[C@@H](C)[C@@H](CN(C)C(=O)CN(C)C)O3)cc1` showed a reporter increase of -1.4%.
Compound `C[C@H](CO)N1C[C@H](C)[C@H](CN(C)C(=O)CCC(F)(F)F)OCCCC[C@H](C)Oc2ccc(NS(=O)(=O)c3ccc(F)cc3)cc2C1=O` has a reporter increase of -0.446%.
For `O=C(Nc1ccc(Cl)cc1)c1csc([C@H]2C[C@H](O)[C@@H](CO)O2)n1`, the reporter increase was 67.4% (active).
Work on `CC(C)Cc1cc(C(=O)Nc2cc(Br)ccc2O)no1` yielded a reporter increase of 30.6%.
With `CCCNC(=O)[C@@H]1[C@@H](CO)[C@@H]2Cn3c(ccc(-c4cccc(OC)c4)c3=O)[C@H]1N2C(=O)NCCC` the reporter increase was 1.23%.
In the case of `COC(=O)c1ccc(CNC(=O)c2ccc(S(=O)(=O)N3CCCCCC3)cc2)cc1`, the reporter increase is reported as 1.32%.
With `CCCNC(=O)Nc1ccc2c(c1)C(=O)N(C)C[C@H](OC)[C@H](C)CN(Cc1cccnc1)[C@@H](C)CO2` the reporter increase was -1.39%.
For `c1ccc(-c2cc(-c3ccccc3)[nH]n2)cc1`, the reporter increase was 42.5% (active).
`CN(C)C(=O)c1cccc(-c2ccc3n(c2=O)C[C@H]2N[C@@H]3[C@@H](C(=O)NC3CCC3)[C@@H]2CO)c1` gave a reporter increase of -3.26%.
